# Assay outcomes as filed in PubChem.
# In the library only some 3.4% were active in any assay of this set; here they are far more common.
# PLC-beta3 inh: blocks human PLC-beta3 enzyme activity | Purified PLC-beta3, fluorogenic substrate, fluorescence | inhibition, % at 12.2 µM | hit rate 0.18% among 370,000 | AID 720704; in the data active means inhibition above about 11%;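 further: 0% = median of compound wells on plate and 100% = full blocker control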
# KLK7 zymogen act: proKLK7 (human) activation, primary screen; P49862; AID 652039; purified proKLK7, EDANS-DABCYL substrate fluorescence; 100% is mature enzyme control, 0% vehicle; activation, % at 7 µM; hit rate 0.9% among 370,000;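 active means activation above the mean of all tested compounds plus 3 SD, computed per campaign excluding outliers beyond control limits, cut at about 13% in these data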
# ADAM17 inh: ADAM17 inhibition, QFRET primary screen | P78536 | recombinant ADAM17, EDANS/DABCYL FRET peptide cleavage | hit rate 0.83% among 370,000 | inhibition, % at 6.95 µM | AID 720648;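 active means inhibition above the mean of compounds lying between control limits plus 3 SD, set per campaign, cut at about 8.5% in these data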;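 further: 0% = DMSO-only wells as the low control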
# ADAM10 inh: inhibitors of human ADAM10. O14672. hit rate 0.62% among 370,000. recombinant ADAM10, EDANS/DABCYL FRET peptide cleavage, 3 h. AID 720582. inhibition, % at 7 µM;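 active means inhibition above a per-campaign cutoff equal to the mean of compounds falling between control-based bounds plus 3 SD, cut at about 20% in these data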;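 further: 0% = DMSO wells while the 100% control is not disclosed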
# PLC-gamma1 inh: PLC-gamma1 (human) inhibition, primary screen. P19174. inhibition, % at 12.2 µM. purified PLC-gamma1, fluorogenic substrate, fluorescence. hit rate 0.84% among 370,000; in the data active means inhibition above about 9.5%
# sPLA2-III inh: Inhibits HGIII-sPLA2 liposome hydrolysis, primary screen; hit rate 0.56% among 370,000; Q9NZ20; QFRET BODIPY PC-A2 liposome hydrolysis, fluorescence; inhibition, % at 12.2 µM;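 active means inhibition above mean plus 3 SD of compounds lying within the high and low control bounds, cut at about 19% in these data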;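 further: 0% = median of test compound wells and 100% = no enzyme DMSO wells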
# Target sequence (Q9NZ20 whole entry, looked up): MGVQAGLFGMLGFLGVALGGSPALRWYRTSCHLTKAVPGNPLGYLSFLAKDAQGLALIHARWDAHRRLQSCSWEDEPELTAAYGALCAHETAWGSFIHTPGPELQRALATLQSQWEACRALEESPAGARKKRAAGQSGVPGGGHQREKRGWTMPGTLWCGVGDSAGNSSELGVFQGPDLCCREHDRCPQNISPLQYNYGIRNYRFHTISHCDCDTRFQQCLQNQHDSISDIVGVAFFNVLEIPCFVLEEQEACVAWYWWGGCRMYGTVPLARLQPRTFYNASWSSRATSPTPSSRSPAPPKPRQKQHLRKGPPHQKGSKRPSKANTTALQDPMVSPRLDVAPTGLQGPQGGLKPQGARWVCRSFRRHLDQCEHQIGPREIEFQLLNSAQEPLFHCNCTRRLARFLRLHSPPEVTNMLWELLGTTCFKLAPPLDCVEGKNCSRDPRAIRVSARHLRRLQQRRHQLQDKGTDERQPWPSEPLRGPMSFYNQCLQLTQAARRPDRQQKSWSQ
# KLK7 act conf: confirmation of human kallikrein-7 zymogen activators | shares compounds with KLK7 zymogen act | purified proKLK7, EDANS-DABCYL substrate fluorescence; scaled: vehicle 0, mature enzyme 100 | activation, % at 7 µM | hit rate 68% among 3,200 | AID 686949;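 active means activation, as change over the incubation, above the mean of all tested compounds plus 3 SD, cut at about 13% in these data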
# EDANS interfere: optically interferes with EDANS-DABCYL signal, flagging KLK7 hits | hit rate 80% among 3,200 | EDANS-DABCYL substrate fluorescence interference, no enzyme, 4 h; solvent 0%, active enzyme control 100% | shares compounds with KLK7 zymogen act | activation, % at 7 µM;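 active means activation above the all-compound mean plus 3 SD, ignoring values outside control-based bounds, cut at about 4.8% in these data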;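 further: value is the 4 h activation minus the activation read at time zero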
# EDANS interf: EDANS fluorescence interference in dose response, no enzyme; shares compounds with KLK7 zymogen act; EDANS-DABCYL peptide fluorescence interference; hit rate 20% among 250; EC50, µM;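 active means compounds that raise the fluorescence signal in this interference counterscreen, with EC50 at or below 10 µM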;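 further: intact quenched peptide substrate alone read at 355 nm excitation and 520 nm emission; signal is fluorescence gain from T0 to T4 after four hours at room temperature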
# The depositor's hits bear a star; i = inactive; . = no result shown.
SMILES,PLC-beta3 inh,KLK7 zymogen act,ADAM17 inh,ADAM10 inh,PLC-gamma1 inh,sPLA2-III inh,KLK7 act conf,EDANS interfere,others
CS(=O)(=O)NN1C(=O)c2ccccc2NC1c1cccc(O)c1 (stereo not drawn),i,63*,-283,i,-500,4,17*,19*,
CCOc1ccc(NC(=O)c2cc3cc4ccc(OC)cc4nc3o2)cc1,-1,0,-1,-8,-1,1,.,.,
COCCCNC(=O)/C(C#N)=C/c1c(N2CCN(C)CC2)nc2ccccn2c1=O,-215,17*,-331,i,-154,-1,10,12*,
Cc1cc2nc(-c3ccc[nH]c3=O)[nH]c2cc1C,i,68*,i,i,i,3,64*,71*,
C[C@H]1[C@H](c2ccccc2)Oc2cccc(NCCc3ccccc3)c2S(=O)(=O)N1Cc1cccc(Cl)c1,-1,-1,-2,1,-3,-3,.,.,
CC(C)C(=O)Nc1nc2c(c(=O)[nH]1)CCCC2,3,0,-3,-5,-4,-1,.,.,
COc1ccc(-c2cc(C(=O)OCC(=O)N3CCCC3)c3ccccc3n2)cc1,i,17*,-66,-209,i,-11,-18,-28,
O=C(c1cc(-c2cccs2)nn1-c1ccccc1)N1CCN(S(=O)(=O)c2ccccc2)CC1,2,0,-1,-8,-1,9,.,.,
Cc1[nH]nc2c1C(c1ccc(OC(=O)c3ccco3)cc1)C(C#N)=C(N)O2 (stereo not drawn),3,310*,4,8,6,0,1,-2,
COc1nc(-c2ccc(Cl)cc2Cl)nc2ccccc12,-6,-1,-2,-6,-2,1,.,.,
Cc1cccc(-[n+]2c(C)cc(C)c3c(=O)[nH]c(=O)[nH]c32)c1,i,29*,i,i,-432,10,42*,53*,
CCCCCCC12C(=Cc3cc4c(cc31)OCCO4)c1cc(OC)c(OC)cc1C(CC(=O)OC)N2C(=O)OC (stereo not drawn),i,17*,-189,i,-359,-11,-5,-17,
CC(=O)c1ccc(N2CCN(S(=O)(=O)c3cc4c(cc3C)NC(=O)CO4)CC2)cc1,-14,20*,-5,-1,-3,8,11,8.1*,
CC(C)C1Cc2[nH][nH]c(=O)c2C(C2CC2)O1 (stereo not drawn),1,0,2,-6,1,-1,.,.,
O=C(COc1ccc2ccc(=O)oc2c1)NC(Cc1ccc(Cl)cc1)C(=O)O (stereo not drawn),-6,1,-43,-168,-6,1,.,.,
O=C(CC(=O)c1ccccc1)Nc1ccccn1,-35,21*,-107,-247,-30,0,2,2,
CNc1cncc(-c2cccc(O)c2)n1,i,37*,i,i,-441,-9,35*,36*,
CCOC(=O)c1oc2cccc(O)c2c1C,-85,-1,1,-8,-78,-6,.,.,
CCCNC(=O)CSc1n[nH]c(=O)n1CCc1ccccc1,-3,0,-2,2,0,-2,.,.,
CCCC(=O)Nc1cccc(-c2cn3cccnc3n2)c1,i,30*,i,i,i,6,42*,45*,
COc1cc2c(OC)cccc2cc1C(=O)O,-209,18*,-135,-406,-199,1,11,8.5*,
